MITF TRPM1 HTS: activators of MITF-driven TRPM1 promoter activity in SK-MEL-5 cells; SK-MEL-5 TRPM1-promoter luciferase, 24 h; % of positive control, neutral wells = 0; AID 588334; activation, % at 12.5 µM; actives 0.75% (n = 300,000);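 active = mean activation of at least 80% with every replicate also reaching 80%; inconclusive = mean reaches 80% but some replicate falls short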;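 also: 0% = neutral control wells and 100% = parthenolide positive control wells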
Wnt act: activates Wnt/beta-catenin signaling in a reporter cell assay. actives 1.2% (n = 300,000). activation, % at 9.35 µM. activator, plate reader. AID 743398; in the data active = activation above about 30%, passing the limit was not always enough; inconclusive = no clear call, values can overlap the other calls;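 also: 0% = neutral control wells and 100% = positive control wells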
Glyco luc inh: blocks N-linked glycosylation in D54 reporter cells. D54 ERlucT glycosylation luciferase reporter, 24 h; percent of 100 nM tunicamycin response. reporter increase, % at 12.5 µM. actives 0.23% (n = 360,000);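 active = mean luciferase reporter signal, scaled so untreated is 0 and the glycosylation-blocking control 100, at or above a set limit in every replicate; inconclusive = mean reaches the limit but not every replicate does; inactive = mean below the limit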;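 also: luciferase carries N-glycosylation sites so blocking glycosylation raises the light; 0% = median of neutral control wells and 100% = median of 100 nM tunicamycin wells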
PfHsp90 set2: inhibits growth of yeast expressing Plasmodium falciparum Hsp90. S. cerevisiae expressing PfHsp90, BacTiter-Glo ATP, 48 h; yeast lacking PDR1 and PDR3 efflux regulators. inhibition, % at 9.4 µM. actives 0.32% (n = 310,000);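 active = every replicate shows inhibition above about 80%, whatever the replicate mean, limit read from the data; inconclusive = mean inhibition reaches the set limit but some replicate falls short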;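 also: 0% = DMSO neutral controls and 100% = 20 µM radicicol positive controls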
NSD2 inh: NSD2 (human) methyltransferase inhibition; inhibition, % at 12.5 µM; AID 743445; NSD2 peptide methylation, AlphaScreen, 120 min; actives 0.54% (n = 310,000); in the data active = inhibition above about 50%
Target sequence (O96028 whole entry, looked up): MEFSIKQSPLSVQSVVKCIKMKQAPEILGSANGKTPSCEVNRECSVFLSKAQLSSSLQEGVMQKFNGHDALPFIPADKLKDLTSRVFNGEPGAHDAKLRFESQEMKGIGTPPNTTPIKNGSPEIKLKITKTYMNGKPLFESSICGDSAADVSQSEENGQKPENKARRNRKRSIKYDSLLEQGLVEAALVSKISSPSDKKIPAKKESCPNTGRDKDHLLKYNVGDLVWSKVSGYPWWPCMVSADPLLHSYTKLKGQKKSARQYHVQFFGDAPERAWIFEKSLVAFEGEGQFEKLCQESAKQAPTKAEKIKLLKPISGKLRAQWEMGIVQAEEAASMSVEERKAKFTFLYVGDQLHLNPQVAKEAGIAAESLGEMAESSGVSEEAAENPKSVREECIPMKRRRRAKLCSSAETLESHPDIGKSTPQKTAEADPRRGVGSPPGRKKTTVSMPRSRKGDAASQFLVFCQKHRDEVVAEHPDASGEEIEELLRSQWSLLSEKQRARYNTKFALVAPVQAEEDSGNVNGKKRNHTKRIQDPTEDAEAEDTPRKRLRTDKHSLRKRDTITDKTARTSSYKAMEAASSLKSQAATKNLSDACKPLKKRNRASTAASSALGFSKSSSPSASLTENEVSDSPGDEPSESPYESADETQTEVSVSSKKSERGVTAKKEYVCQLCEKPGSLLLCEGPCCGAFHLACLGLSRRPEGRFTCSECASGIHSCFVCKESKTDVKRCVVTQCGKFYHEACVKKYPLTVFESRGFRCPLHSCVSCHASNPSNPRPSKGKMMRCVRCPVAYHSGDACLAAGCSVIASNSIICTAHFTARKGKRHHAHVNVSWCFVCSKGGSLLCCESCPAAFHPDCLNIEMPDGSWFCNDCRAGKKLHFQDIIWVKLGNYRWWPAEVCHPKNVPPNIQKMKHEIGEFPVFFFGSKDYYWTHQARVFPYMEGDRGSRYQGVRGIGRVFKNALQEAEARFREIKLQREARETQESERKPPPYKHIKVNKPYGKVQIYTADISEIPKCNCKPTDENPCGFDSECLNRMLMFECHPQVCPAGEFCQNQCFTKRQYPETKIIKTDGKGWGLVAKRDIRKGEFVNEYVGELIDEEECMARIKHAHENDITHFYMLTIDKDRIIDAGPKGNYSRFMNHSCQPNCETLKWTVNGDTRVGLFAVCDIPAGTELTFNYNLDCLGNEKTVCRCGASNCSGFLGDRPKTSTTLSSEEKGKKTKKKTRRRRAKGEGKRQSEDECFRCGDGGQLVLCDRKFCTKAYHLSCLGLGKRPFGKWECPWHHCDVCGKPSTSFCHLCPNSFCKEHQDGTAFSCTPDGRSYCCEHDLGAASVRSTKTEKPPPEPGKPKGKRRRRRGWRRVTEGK
MITF TRPM1 inh: reduces MITF-dependent TRPM1 promoter luciferase signal. SK-MEL-5 TRPM1 promoter luciferase, 24 h. inhibition, % at 12.5 µM. actives 0.83% (n = 330,000);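 active = mean inhibition across replicates of 60% or more, whatever share of single replicates reaches that level; inconclusive = some that reach 60%, reason not given; inactive = mean inhibition across replicates below 60%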
Starred values were filed as active, the others as inactive; ? = inconclusive; nt = no result shown. The list is not random: actives were taken first. Their share in the collection is about 2.9%.

SMILES	MITF TRPM1 HTS	Wnt act	Glyco luc inh	PfHsp90 set2	NSD2 inh	MITF TRPM1 inh
CN(C)C=Nc1ccc2nc3c(cc2c1)[nH]c1ccccc13	68	39*	1	3	-6	-58
Cc1ccc(NCCC(=O)c2cccs2)cc1	72	0	-3	nt	13	-65
CN(C)c1nc(N)nc(-c2nc3ccccc3s2)n1	11	31*	-4	41	-4	-14
COc1cc2cc(/C=C/C(=O)c3ccco3)c(Cl)nc2cc1OC	12	-1	49*	-31	25	-10
CCCCNC(=O)C1(C)CCCCN1C(=O)c1c(C)noc1C (stereo unspecified)	nt	33*	1	nt	1	nt
Cc1nn(-c2nc3ccccc3s2)c(N)c1-c1ccccc1	?	?	-6	-10	-1	-77
O=C(N[C@H](C(=O)N1CCC[C@H]1C(=O)NCc1ccccc1)c1ccccc1)c1ccccc1	nt	-5	nt	nt	nt	nt
CCCCCCCCCCCCCCCCn1cc[n+](CC(C)=O)c1	-40	nt	-22	105*	6	39
Cc1ccccc1Nc1nc(N)nc(COC(=O)c2cccn2C)n1	nt	66*	0	nt	0	-59
Nc1[nH]c(C(=O)c2ccc(Br)cc2)c(-c2cccc3ccccc23)c1C(=O)NCCc1c[nH]c2ccccc12	nt	-6	nt	nt	nt	nt
CC(C)c1ccc(/C=C2\SC(N3CCCC3)=NC2=O)cc1	26	41*	-2	2	14	-27
Cc1ccc(CCN2CCN=C2Nc2ccccc2)cc1	12	-2	-1	-5	nt	-9
Cc1ccc(C(C[N+](=O)[O-])c2c(N)n(C)c(=O)n(C)c2=O)cc1 (stereo unspecified)	nt	-3	5	108*	2	12
CC(=O)CCSc1ncnc2sc(-c3ccccc3)cc12	69	43*	-9	-15	2	-76
Cc1ccc(NC(=O)c2ccc([N+](=O)[O-])o2)cc1S(=O)(=O)N1CCOCC1	-83	nt	?	-4	10	84*
COc1ccc(C(=O)NCc2nnc(SCC(=O)NO)n2Cc2ccccc2)cc1	-20	7	41*	-12	6	18
CC(C)=NOc1cc(NC(=O)CCl)cc([N+](=O)[O-])c1	-87	0	-11	-10	-4	87*
COc1cccc(COc2ccc3ccc(=O)oc3c2)c1	61	25	-2	-13	-4	-56
O=C(c1cc(-c2ccccc2Cl)nc2ccccc12)N1CCC1	7	0	0	-7	-2	-6
O=C(Nc1ccccc1)OCC1CCCN2CCCCC12 (stereo unspecified)	-3	-2	-1	10	2	3
Nn1c(SCC(=O)Nc2ccc(OCc3ccccc3)cc2)nnc1-c1cc(-c2ccc(Cl)cc2)n[nH]1	nt	nt	nt	nt	0	nt
Cc1cc(N2CCCC2)ccc1/C=C1/C(=O)N(C)C(=S)N1C	-30	-2	14	14	4	32
Cc1ccc2c(CN3CCC(C)CC3)cc(=O)oc2c1C	93*	4	-3	-44	1	-88
NNc1ccc2c(C(F)(F)F)cc(C(F)(F)F)nc2n1	8	nt	2	-30	-4	-5
O=C(c1cc2c(s1)-c1ccccc1OC2)N1CCCC1	34	55*	-2	2	nt	-34
SMILES	MITF TRPM1 HTS	Wnt act	Glyco luc inh	PfHsp90 set2	NSD2 inh	MITF TRPM1 inh
COC(=O)c1ccc2nc(Nc3nc4c(F)cc(F)cc4s3)sc2c1	-93	-26	-13	-15	-2	95*
COc1cccc(-n2nc(C(=O)N3CC(C)CC(C)C3)c3ccccc3c2=O)c1 (stereo unspecified)	0	nt	2	5	-2	2
O=C(/C=C\c1ccco1)Oc1cccc2cccnc12	-12	40*	-1	12	2	10
O=C1CNC(=S)N1c1nc(-c2ccccc2)cs1	88*	50*	-1	14	-4	-85
C=CCC12C[C@@]3(O[C@H](c4ccc(C(F)(F)F)cc4)N=C3C[C@H](c3ccc(OC)cc3)[C@H]1C)N(Cc1ccc3c(c1)OCO3)C2=O	nt	-6	nt	nt	nt	nt
CCCOC(=O)c1ccc(Oc2cn[nH]c2-c2ccc(OC)cc2O)cc1	-14	nt	-3	106*	2	14
Cc1ccc(-n2nc3ccc(NC(=O)/C=C/c4ccco4)cc3n2)cc1	9	58*	2	-20	-2	-10
CCCCCCCCCCCCCCCC[n+]1ccc(/C=N/O)cc1	-76	-9	87*	106*	nt	78*
C(=N\Nc1nc2ccccc2[nH]1)/c1ccccn1	-82	21	-20	26	-6	83*
COC(=O)c1ccc(-n2c(C)cc(C(=O)COC(=O)C3=COCCO3)c2C)cc1	-1	-2	0	1	4	2
O=c1oc(CCO)cc2ccc(-c3ccc4[nH]ccc4c3)cc12	117*	43*	-4	1	nt	-110
S=c1nc[nH]c2nc[nH]c12	-57	20	247*	6	nt	58
COc1cccc2sc(N)nc12	7	8	2	1	nt	-4
O=C1c2ccccc2C(=O)N1CCOc1ccccc1Cl	86*	24	-1	-1	-1	-81
COc1ccc(NC(=O)COC(=O)c2ccc3c(c2)OCO3)c(OC)c1	11	-2	1	5	-1	-12
Cc1cccc(Nc2nc(N)c([N+](=O)[O-])c(NCc3ccco3)n2)c1	-2	-4	-5	-13	0	5
O=C(C#Cc1cccc([N+](=O)[O-])c1)c1ccccc1	-81	nt	-7	137*	nt	82*
Cc1oc(C(=O)O)cc1COc1ccccc1Cl	-10	59*	2	7	0	8
COc1ccc(S(=O)(=O)n2nc(-c3cc(OC)c(OC)c(OC)c3)cc2N)cc1OC	-12	-1	4	-19	nt	8
Cc1ccc(NCSc2ccc(Cl)cc2)cc1	50	16	2	-22	0	-62
COc1cc(O)c(C(=O)/C=C/c2ccccc2)c(OC)c1	nt	-2	42*	10	nt	nt
O=C(Nc1nc(=O)c2ccccc2s1)c1ccccc1	23	39*	1	-1	nt	-18
COC(=O)c1c(NC(=O)c2ccc(C)cc2)csc1C	nt	36*	-1	-3	-5	-5
O=C(CSc1nnc(-c2cccs2)n1Cc1ccco1)Nc1ccc(Oc2ccccc2)cc1	nt	nt	nt	nt	1	nt
COc1ccc(C2CC(=O)C(c3ccc(C(F)(F)F)cc3)=CN2Cc2ccccc2)cc1 (stereo unspecified)	nt	-1	nt	nt	nt	nt
Cc1csc(NC(=O)c2ccc3nc[nH]c3c2)n1	19	36*	-11	19	1	-20

Screening data as filed in PubChem BioAssay.
